Measurements published in PubChem BioAssay (NCI).
Compounds without any hit were thinned out: in the full panel of roughly 79,000, 15% have a hit. Active and inactive are the calls of the source. Rule as the data show it: active = growth inhibition above about 70%; inactive = the rest.

Assays:
[1] = NCI Yeast Anticancer Drug Screen. Data for the rad52 strain (AID 147);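 also: 0% = growth of vehicle-treated control cultures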; settings: S. cerevisiae rad52 mutant growth inhibition, stronger effect = higher value
In short: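 Compounds are applied to a genetically defined yeast strain lacking normal DNA damage repair, and inhibition of growth is expressed relative to cultures given vehicle only.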

[2] = NCI Yeast Anticancer Drug Screen. Data for the wt1 strain (AID 149);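 also: 0% = growth of vehicle-treated wt1 cultures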; settings: S. cerevisiae wt1 strain (SPY 50644) growth inhibition, stronger effect = higher value
In short: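 Readout: yeast growth inhibition, normalised to vehicle controls, in the wt1 strain exposed to test compounds.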

[3] = NCI Yeast Anticancer Drug Screen. Data for the rad50EPP+ strain (AID 151);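 also: 0% = growth of vehicle-treated control cultures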; settings: S. cerevisiae rad50 mutant strain, stronger effect = higher value
In short: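 Compounds were applied to the rad50EPP+ yeast strain, which bears a defined DNA repair alteration, and growth inhibition was determined relative to vehicle-treated cultures.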

[4] = NCI Yeast Anticancer Drug Screen. Data for the rad50 strain (AID 155);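 also: 0% = growth of vehicle-only cultures of the same strain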; settings: S. cerevisiae rad50 strain growth inhibition, stronger effect = higher value
In short: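 Compounds were tested on a yeast strain with an engineered DNA damage repair alteration; the reported value is growth inhibition normalised to vehicle treatment.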

[5] = NCI Yeast Anticancer Drug Screen. Data for the mec2-1 strain (AID 157); settings: S. cerevisiae mec2-1 strain, stronger effect = higher value
In short: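 Strain: mec2-1 (DNA repair/cell cycle alteration). Compound exposure, then growth measured; inhibition expressed relative to vehicle.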

[6] = NCI Yeast Anticancer Drug Screen. Data for the rad14 strain (AID 159);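 also: 0% = growth of vehicle-treated control cultures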; settings: S. cerevisiae rad14 strain growth inhibition, stronger effect = higher value
In short: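 Compound-treated yeast with a defined DNA-repair lesion; growth inhibition normalised to vehicle-treated cultures.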

[7] = NCI Yeast Anticancer Drug Screen. Data for the sgs1 mgt1 strain (AID 161);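 also: 0% = growth of cultures given vehicle only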; settings: S. cerevisiae sgs1 mgt1 strain, stronger effect = higher value
In short: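 Read-out: growth inhibition vs vehicle controls. Cells: mutant yeast strain deficient in DNA damage repair.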

[8] = NCI Yeast Anticancer Drug Screen. Data for the CLN2oe strain (AID 163);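 also: 0% = growth of vehicle-only control cultures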; settings: S. cerevisiae CLN2oe strain, stronger effect = higher value
In short: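 Growth of a genetically modified yeast strain is measured after compound exposure and compared with cultures given vehicle alone.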

[9] = NCI Yeast Anticancer Drug Screen. Data for the cln2 rad14 strain (AID 165);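 also: 0% = growth equal to vehicle treated cultures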; settings: S. cerevisiae cln2 rad14 strain, stronger effect = higher value
In short: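 Compounds are applied to the cln2 rad14 yeast strain, and growth is then compared with that of vehicle-treated cultures to give inhibition.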

[10] = NCI Yeast Anticancer Drug Screen. Data for the bub3 strain (AID 167); settings: S. cerevisiae bub3 mutant strain, stronger effect = higher value
In short: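 Growth of a checkpoint-deficient yeast mutant is measured after compound exposure. Values represent inhibition relative to vehicle.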

[11] = NCI Yeast Anticancer Drug Screen. Data for the wt2 strain (AID 169);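 also: 0% = growth of vehicle-treated yeast cultures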; settings: S. cerevisiae wt2 strain growth inhibition, stronger effect = higher value
In short: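 This strain belongs to a panel of yeast strains with defined genetic alterations in DNA damage repair or cell cycle control. Compounds are applied, and growth inhibition is measured against vehicle-treated cultures.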

[12] = NCI Yeast Anticancer Drug Screen. Data for the mlh1 strain (AID 171);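 also: 0% = growth of vehicle-treated control cultures of the same strain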; settings: S. cerevisiae mlh1 strain growth inhibition, stronger effect = higher value
In short: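 Growth of the mutant yeast strain after compound exposure, expressed as inhibition relative to vehicle-only controls.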

[13] = NCI Yeast Anticancer Drug Screen. Data for the sgs1 strain (AID 173);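 also: 0% = growth of vehicle-only control cultures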; settings: S. cerevisiae sgs1 mutant, stronger effect = higher value
In short: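 Growth of a yeast strain bearing a defined genetic alteration is measured after compound treatment. Inhibition is expressed relative to vehicle-only controls.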

[14] = NCI Yeast Anticancer Drug Screen. Data for the mlh1 rad18 strain (AID 175); settings: S. cerevisiae mlh1 rad18 strain growth inhibition, stronger effect = higher value
In short: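 Read-out is yeast growth inhibition, calculated against vehicle-only controls. The compound was applied to a strain engineered with DNA damage repair alterations.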

[15] = NCI Yeast Anticancer Drug Screen. Data for the rad18 strain (AID 177); settings: S. cerevisiae rad18 mutant growth inhibition, stronger effect = higher value
In short: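 Growth of the mutant yeast strain after compound exposure, normalised to vehicle-only cultures.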

[16] = at 5.0 µM (retest, dose inferred, filed as 0.5)
[17] = at 50.0 µM (retest, dose inferred, filed as 5.0)

Measured: growth inhibition

COc1ccccc1NC(=O)c1ccc(Cl)cc1
active: [9]; [17] 75%
inactive: [1]; at 1.2 µM 0% | [1]; at 3.7 µM 3% | [1]; at 11.0 µM 4% | [1]; at 33.0 µM 5% | [1]; at 100.0 µM 1% | [2]; at 1.2 µM -1% | [2]; at 3.7 µM 1% | [2]; at 11.0 µM 1% | [2]; at 33.0 µM 0% | [2]; at 100.0 µM -1% | [3]; at 1.2 µM 7% | [3]; at 3.7 µM 9% | [3]; at 11.0 µM 22% | [3]; at 33.0 µM 40% | [3]; at 100.0 µM 40% | [4]; at 1.2 µM 3% | [4]; at 3.7 µM 5% | [4]; [16] -13% | [4]; at 11.0 µM 8% | [4]; at 33.0 µM 6% | [4]; [17] 12% | [4]; at 50.0 µM 17.6% | [4]; at 100.0 µM 8% | [5]; at 1.2 µM -5% | [5]; at 3.7 µM -5% | [5]; [16] -6% | [5]; at 11.0 µM -7% | [5]; at 33.0 µM -6% | [5]; [17] -14% | [5]; at 50.0 µM 11.1% | [5]; at 100.0 µM -4% | [6]; at 1.2 µM 0% | [6]; at 3.7 µM -1% | [6]; at 11.0 µM 0% | [6]; at 33.0 µM 1% | [6]; at 100.0 µM 0% | [7]; [16] 3% | [7]; [17] 7% | [7]; at 50.0 µM 20.8% | [8]; at 1.2 µM -2% | [8]; at 3.7 µM 0% | [8]; at 11.0 µM -6% | [8]; at 33.0 µM -7% | [8]; at 100.0 µM -4% | [9]; [16] 23% | [9]; at 50.0 µM 16.9% | [10]; at 1.2 µM -5% | [10]; at 3.7 µM -5% | [10]; [16] -8% | [10]; at 11.0 µM -3% | [10]; at 33.0 µM 5% | [10]; [17] -10% | [10]; at 50.0 µM 23.9% | [10]; at 100.0 µM 7% | [11]; at 1.2 µM -1% | [11]; at 3.7 µM -2% | [11]; at 11.0 µM -2% | [11]; at 33.0 µM -3% | [11]; at 100.0 µM -2% | [12]; at 1.2 µM 0% | [12]; at 3.7 µM 1% | [12]; at 11.0 µM 4% | [12]; at 33.0 µM 3% | [12]; at 100.0 µM 3% | [13]; at 1.2 µM 0% | [13]; at 3.7 µM 1% | [13]; at 11.0 µM 2% | [13]; at 33.0 µM 3% | [13]; at 100.0 µM 2% | [14]; [16] -6% | [14]; [17] 11% | [14]; at 50.0 µM 0.15% | [15]; at 1.2 µM 3% | [15]; at 3.7 µM 3% | [15]; at 11.0 µM 1% | [15]; at 33.0 µM 3% | [15]; at 100.0 µM 2%

CCCCN(CCCC)c1ccc(N=Nc2ccc(S(=O)(=O)O)cc2)cc1
inactive: [1]; at 1.2 µM 21% | [1]; at 3.7 µM 48% | [1]; at 11.0 µM 40% | [2]; at 1.2 µM -9% | [2]; at 3.7 µM 2% | [2]; at 11.0 µM 33% | [3]; at 1.2 µM 10% | [3]; at 3.7 µM 8% | [3]; at 11.0 µM 48% | [4]; at 1.2 µM 16% | [4]; at 3.7 µM 14% | [4]; [16] 63% | [4]; at 11.0 µM 38% | [5]; at 1.2 µM 32% | [5]; at 3.7 µM 43% | [5]; [16] 52% | [6]; at 1.2 µM -5% | [6]; at 3.7 µM 8% | [6]; at 11.0 µM 38% | [7]; [16] -48% | [8]; at 1.2 µM 12% | [8]; at 3.7 µM -15% | [8]; at 11.0 µM -8% | [9]; [16] 20% | [10]; at 1.2 µM 34% | [10]; at 3.7 µM 55% | [10]; [16] -2% | [11]; at 1.2 µM -7% | [11]; at 3.7 µM 39% | [12]; at 1.2 µM 1% | [12]; at 3.7 µM 18% | [13]; at 1.2 µM 30% | [13]; at 3.7 µM 53% | [14]; [16] 51% | [15]; at 1.2 µM -18% | [15]; at 3.7 µM 0% | [15]; at 11.0 µM 8%
active: [1]; at 33.0 µM 89% | [1]; at 100.0 µM 90% | [2]; at 33.0 µM 97% | [2]; at 100.0 µM 97% | [3]; at 33.0 µM 84% | [3]; at 100.0 µM 87% | [4]; at 33.0 µM 92% | [4]; [17] 99% | [4]; at 50.0 µM 87.7% | [4]; at 100.0 µM 93% | [5]; at 11.0 µM 77% | [5]; at 33.0 µM 97% | [5]; [17] 98% | [5]; at 50.0 µM 90.7% | [5]; at 100.0 µM 97% | [6]; at 33.0 µM 97% | [6]; at 100.0 µM 97% | [7]; [17] 98% | [7]; at 50.0 µM 91.7% | [8]; at 33.0 µM 97% | [8]; at 100.0 µM 96% | [9]; [17] 98% | [9]; at 50.0 µM 88.7% | [10]; at 11.0 µM 71% | [10]; at 33.0 µM 94% | [10]; [17] 96% | [10]; at 50.0 µM 89.8% | [10]; at 100.0 µM 95% | [11]; at 11.0 µM 89% | [11]; at 33.0 µM 97% | [11]; at 100.0 µM 97% | [12]; at 11.0 µM 82% | [12]; at 33.0 µM 94% | [12]; at 100.0 µM 94% | [13]; at 11.0 µM 90% | [13]; at 33.0 µM 94% | [13]; at 100.0 µM 94% | [14]; [17] 99% | [14]; at 50.0 µM 88.2% | [15]; at 33.0 µM 90% | [15]; at 100.0 µM 92%
